These results are taken from PubChem BioAssay AID485346 (Sanford-Burnham Center for Chemical Genomics, 2010).

The campaign covered roughly 330,000 compounds. About 10,000 (3%) were called active. This excerpt belongs to a sample that is enriched for actives. Unmarked numbers belong to inactive results.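 Rule for the calls: active = inhibition of at least 50% at 8 µM in the primary screen; inactive = the rest.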

This test deals with Protein Mdm4 (Homo sapiens) + E3 ubiquitin-protein ligase Mdm2 (Homo sapiens) (UniProt O15151+Q00987). As to the kind of experiment: disruptors of Mdm2/MdmX RING complex – cell-based, luminescence, split luciferase, SaOS-2, uHTS, primary screen (AID 485346). The following applies: SaOS-2 split-luciferase Mdm2/MdmX complementation, at 8 µM, hits give high values.
Protein Mdm4 (Homo sapiens) + E3 ubiquitin-protein ligase Mdm2 (Homo sapiens), sequence (O15151 whole entry, looked up): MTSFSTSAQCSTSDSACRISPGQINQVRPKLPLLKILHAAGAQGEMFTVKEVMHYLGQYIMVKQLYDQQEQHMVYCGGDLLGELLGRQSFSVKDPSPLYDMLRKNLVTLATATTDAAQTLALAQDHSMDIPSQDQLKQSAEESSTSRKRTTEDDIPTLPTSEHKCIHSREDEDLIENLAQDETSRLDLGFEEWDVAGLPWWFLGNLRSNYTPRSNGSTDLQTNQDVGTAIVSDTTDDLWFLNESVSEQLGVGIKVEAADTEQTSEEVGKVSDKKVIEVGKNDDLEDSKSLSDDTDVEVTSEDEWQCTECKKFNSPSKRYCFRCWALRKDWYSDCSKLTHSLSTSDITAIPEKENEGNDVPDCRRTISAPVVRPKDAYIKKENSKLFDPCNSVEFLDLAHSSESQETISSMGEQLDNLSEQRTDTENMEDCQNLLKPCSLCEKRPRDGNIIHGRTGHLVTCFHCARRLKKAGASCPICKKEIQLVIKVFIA
Protein Mdm4 (Homo sapiens) + E3 ubiquitin-protein ligase Mdm2 (Homo sapiens), sequence (Q00987 whole entry, looked up): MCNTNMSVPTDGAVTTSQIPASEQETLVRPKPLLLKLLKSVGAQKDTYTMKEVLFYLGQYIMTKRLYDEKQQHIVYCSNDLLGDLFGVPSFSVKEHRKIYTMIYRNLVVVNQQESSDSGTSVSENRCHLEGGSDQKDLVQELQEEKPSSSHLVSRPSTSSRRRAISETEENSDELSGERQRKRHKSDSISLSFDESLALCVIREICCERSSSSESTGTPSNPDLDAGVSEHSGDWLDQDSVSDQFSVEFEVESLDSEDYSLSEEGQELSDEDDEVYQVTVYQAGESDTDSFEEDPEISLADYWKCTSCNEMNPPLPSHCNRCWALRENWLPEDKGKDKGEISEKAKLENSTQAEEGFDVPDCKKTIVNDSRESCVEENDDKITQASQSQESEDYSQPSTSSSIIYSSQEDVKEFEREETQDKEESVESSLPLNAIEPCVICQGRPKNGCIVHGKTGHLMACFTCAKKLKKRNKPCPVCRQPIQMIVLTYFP
Broadly, the inhibition is the drop in the measured response relative to a control, in per cent. With `CNc1ccc(SC#N)cc1`, the inhibition is 0.392%. For `Nc1cccc(CCc2nc3ccccc3[nH]2)c1` the value was -30.8%; for `O=C(NCC1CCCO1)c1cc2c([nH]c3ccccc32)c(-c2ccc(F)cc2)n1` (stereo unspecified), 69.3% (active).

Turning to `CCc1ccc(C(=O)N2CCN(S(=O)(=O)c3sc(C(=O)O)c(C)c3C(=O)O)CC2)cc1`, the inhibition is -9.23%. Regarding `CC(=O)CCS(=O)(=O)c1ccc(C)c(C)c1`, the inhibition was 2.16%.

On to `CC(C)(C)Nc1nc(-c2ccccn2)nc2ccccc12`, for which the inhibition is 87.5% (active). For `COc1ccc(C(C(=O)NC2CCCCC2)N(C(=O)CCl)c2ccccc2Cl)cc1` (stereo unspecified) the value was 92% (active). Then `Cc1ccc(N2C(=O)c3ccccc3C2(O)c2ncc[nH]2)cc1` (stereo unspecified), with 11%; and `O=C(Nc1ccc2c(c1)nc1n2CCCCC1)c1cc(S(=O)(=O)N2CCOCC2)ccc1Cl`, with 4.51%; and `COCc1c(C(=O)N/N=C(\C)c2ccncc2)nnn1-c1nonc1N`, with -11.6%. For `CN1CCN(S(=O)(=O)c2ccc(N3CCN(c4ccccc4O)CC3)c([N+](=O)[O-])c2)CC1` the value was 2.63%; for `N/C(=N\OC(=O)/C=C/c1ccccc1)c1ccc(Br)cc1`, 13.5%. In the case of `CC(OC(=O)c1cc2ccccc2o1)C(=O)Nc1ccc(N2CCOCC2)cc1` (stereo unspecified), the inhibition is 11.3%. Then `C=CCC(CC=C)(C(N)=O)c1ccccc1`, with 11.4%; and `COc1ccccc1N1CCN(C(=O)c2cc(=O)c3cc(C)cc(C)c3o2)CC1`, with 63.5% (active).

As to `COCCN(C(=O)CC1CCCCC1)c1c(N)n(CC(C)C)c(=O)[nH]c1=O`, the inhibition is 13.6%.

For the compound `COc1ccc(/C=C(/CC(=O)Nc2ccc(C)cc2)c2nc3ccccc3s2)cc1`, the inhibition was -25.3%.

With `Cc1ccc(CN2CCN(/N=C/c3cccnc3)CC2)c(C)c1`, the inhibition was -1.63%. For `O=C(c1[nH]ncc1-c1ccc(Cl)cc1)C1CO1` (stereo unspecified) the value was 78.2% (active); for `COc1cccc(NC(=O)N2CCC(NC(=O)C(Cc3cccc(C)c3)NC(C)=O)CC2)c1` (stereo unspecified), 2.34%; for `Cc1ccc(CNC(=O)CCCNC(=O)c2ccc(Cl)cc2)n1C`, 22.5%. Then `CC(=O)c1cc(CN2CCC(C(=O)Nc3cccc(-c4cscn4)c3)CC2)cs1`, with 19.1%. Regarding `COc1ccc(CCNC(=O)COC(=O)c2ncc(Cl)c(Cl)c2Cl)cc1OC`, the inhibition was 8.42%. Then `Cc1ccc(-c2cccc([C@H]3[C@@H]4C=CC[C@@H](C)[C@@H]4C(=O)N3Cc3ccccc3)c2)cc1`, with 69.8% (active); and `Cc1nn(Cc2ccc(Cl)cc2)c(Cl)c1/C=N/NC(=O)c1cccnc1`, with -2.65%.

With `Cc1cc(CNC(=O)c2cccc([N+](=O)[O-])c2)c2ccccc2n1`, the inhibition was 57.9% (active). For `COCCNC(=O)C(OC(=O)c1cccs1)c1ccc(F)cc1` (stereo unspecified) the value was 4.05%; for `COc1ccc(C(CCN(Cc2ccc(OC)c(OC)c2)C(=O)CCl)c2ccccc2)cc1` (stereo unspecified), 100% (active).

`Cc1[nH]c(C)c(S(=O)(=O)N2CCN(c3cccc(C(F)(F)F)c3)CC2)c1C(=O)N1CCCC1`: the inhibition is 14.7%. In the case of `CCCCN1CCNC1=S`, the inhibition was 27%.

Consider `NS(=O)(=O)c1ccc(CCNC(=O)CN2C(=O)c3ccccc3S2(=O)=O)cc1`, for which the inhibition was 27.9%. For `O=C(Nc1nonc1-c1ccc(Cl)cc1)c1ccco1` the value was 3.32%; for `CCOc1ccccc1NS(=O)(=O)c1cc2c3c(c1)C(C)C(=O)N3CCC2` (stereo unspecified), 14.9%. For `CCSC1=NCCN1S(=O)(=O)c1ccc(F)cc1` the value was -0.662%; for `CC(Sc1ccccc1F)C(=O)Nc1cccc(S(=O)(=O)N2CCOCC2)c1` (stereo unspecified), 8.39%; for `C/C(=N\Nc1nc(Nc2ccccc2)nc(N2CCOCC2)n1)c1cccs1`, 46.5%. Then `COc1cccc(CNC(=O)c2nnn(CC(=O)Nc3cc(Cl)ccc3C)c2N)c1`, with 77.9% (active); and `COc1ccc(NC(=O)NN2CCN(C)CC2)c(OC)c1`, with 0.742%; and `Cc1cc(NC(=O)CSc2nc3cc(Cl)ccc3c(=O)n2Cc2ccco2)no1`, with 40.1%. For the compound `COc1ccc(Cl)cc1C(=O)Nc1ccc(N(C)C(C)=O)cc1`, the inhibition was 1.34%.

With `COc1cc(OC)c(C(=O)NNC(=O)c2ccccc2-n2cccc2)cc1OC`, the inhibition was 12.8%.

Consider `COc1cc(NC(=O)c2cncc(-c3ccc(C#N)cc3)c2)cc(C(=O)Nc2cccc(C(F)(F)F)c2)c1`, for which the inhibition is 59.6% (active). Turning to `CCCC[C@@H]1CN=C(N)N1CCc1cccc(F)c1`, the inhibition is -13.6%. For `CCOC(=O)/C=C/C(=O)OCC(=O)NC(c1ccccc1)c1ccccc1` the value was 69.4% (active); for `Cc1nc2cc(C(F)(F)F)ccc2n1CCNc1nc(-c2cc(Cl)c(N)c(Cl)c2)cs1`, 27.1%; for `CCN(CC(=O)NCCCN1CCOCC1)S(=O)(=O)c1cc(Cl)ccc1Cl`, 20.3%.

As to `CC(CNC(=O)c1ccc(N)cc1)NC(=O)c1ccc(N)cc1` (stereo unspecified), the inhibition was -17.5%. Then `O=C(O)CCCn1c(=O)c2cccn2c2ccc(F)cc21`, with 4.87%. Then `O=C1CC(N2CCN(C(c3ccccc3)c3ccccc3)CC2)C(=O)N1` (stereo unspecified), with 28.3%. Then `CN1C(=O)C2(OCCCO2)c2cc(Cl)ccc21`, with 2.45%; and `COC(=O)N(NC(=O)C(O)(C(C)C)C(C)C)c1ccccc1`, with -17.3%; and `O=C(CN1C(=O)CSC1=O)N1CCCC(Nc2ccc(F)cc2)C1` (stereo unspecified), with 5.11%. Turning to `C=CCO/N=C(\C)c1c(O)c(C)c(-c2ccccc2)n(-c2ccccc2)c1=O`, the inhibition was 9.07%. With `CCOc1ccc(-n2c(O)c(/C=N/c3ccnn3Cc3ccncc3)c3ccccc3c2=O)cc1`, the inhibition is 2.6%. Then `O=C(Nc1nnc(-c2ccco2)o1)c1ccc(S(=O)(=O)N2CCOCC2)cc1`, with -9.19%; and `CC1CCN(C(=O)c2cccc(S(=O)(=O)N3CCCc4ccccc43)c2)CC1`, with 16.9%; and `CSCC[C@H](NC(=O)NC1CCCC1)C(=O)O`, with -12.4%. As for `O=C(NCc1nnc(SCC(=O)N2CCCCCC2)o1)c1ccc(F)cc1`, the inhibition is 10.6%. For `C/C(CC(=O)Nc1ccc(N(C)C)cc1)=N\NC(=O)c1ccccc1F` the value was 11.6%. Then `COc1cc(N=Cc2c(O)[nH]c3ccccc23)cc(OC)c1OC`, with 80.2% (active); and `COc1cc(N=Cc2c(O)c3ccccc3oc2=O)c(OC)cc1Cl`, with 20.6%. With `CC(=O)/C(=N\Nc1ccc(Cl)cc1Cl)Sc1cccc2cccnc12`, the inhibition was 63.2% (active).

As for `CCn1cc(CCC(=O)NCc2ccc(F)cc2)c2ccccc21`, the inhibition was -7.13%. Turning to `COC(=O)Cc1ccc(OCC(=O)NC2CCCC2)cc1`, the inhibition is 8.06%.

For `COC(=O)Cn1nc(-c2ccccc2)c2cc(Cl)ccc21`, the inhibition is 10.1%. Then `CCOC(=O)c1ccc(NC(=O)c2cccnc2)cc1`, with -5.28%; and `Cc1c(Cl)cccc1NC(=O)Nc1ccc(C(=O)N2CCCC2)cc1`, with 41.9%. For `Cc1ccc(-n2nc(C)c(/C=N/NC(=O)c3cccs3)c2Cl)cc1` the value was 3.87%; for `C=CC[C@H](CC(=O)N(CCO)Cc1ccccc1)C(=O)N[C@@H](COC(=O)[C@@H](CC=C)Cc1ccc(F)cc1)Cc1ccccc1`, 67.8% (active); for `CCN(CC)S(=O)(=O)c1ccc2c3c(cccc13)C(=O)S2`, 39.8%. As for `O=C(Nc1cccc(C(F)(F)F)c1)c1ccc(N2CCNCC2)c([N+](=O)[O-])c1`, the inhibition is 52.8% (active). For `CN[C@H](C(=O)NC[C@H]1O[C@@H](n2cnc3c(N)ncnc32)[C@H](O)[C@@H]1O)[C@@H](C)OCc1ccccc1` the value was 16.8%. With `O=C(Cc1ccccc1)N1N=C(c2ccncc2)CC1(O)C(F)(F)F` (stereo unspecified), the inhibition is 13.3%.

Regarding `Cc1ccc(CSc2nc3[nH]ncc3c(=O)[nH]2)cc1`, the inhibition was -38.4%. In the case of `O=c1c(/C=N/O)coc2ccc(Cl)cc12`, the inhibition is 9.78%.

As to `CCn1c(CNC(=O)c2cc(OC)c(OC)c(OC)c2)cc2cc(C)ccc21`, the inhibition was 18.3%. For `O=C(N/N=C/c1cc2c(cc1Br)OCO2)C1COc2ccccc2O1` (stereo unspecified) the value was 3.36%.

In the case of `CC(=O)NNc1cc(=O)c2c(=O)n(C)c(=O)n(C)c2[nH]1`, the inhibition was -7.44%. Then `Cc1cc(NC(=O)CSc2nc(C(C)C)nc3sc4c(c23)CCC(C)C4)no1` (stereo unspecified), with 48.9%; and `CC(=O)Nc1ccc(/C=C/C(=O)c2ccccc2)cc1`, with -7.03%. For `Cc1ccc(NC(=O)Cn2nnc(C(=O)NCc3ccco3)c2N)c(C)c1` the value was 11.7%. Then `CCC(c1nnnn1C1CCCC1)N(Cc1cccs1)Cc1cc2cccc(C)c2[nH]c1=O` (stereo unspecified), with 56.1% (active); and `O=C1CCCC2=C1C(c1ccccc1)n1c(s/c(=C/c3cccc(F)c3)c1=O)=N2` (stereo unspecified), with -4.28%; and `Cc1cc(C)n2nc(C(=O)OCC(=O)N(CCC#N)c3ccc(F)cc3)nc2n1`, with 11.4%.

On to `Cc1cc(C)cc(NC(=O)C(c2ccccc2)N2CCN(CC(=O)N3CCCC3)CC2)c1` (stereo unspecified), for which the inhibition is 24%. As for `CS(=O)(=O)N(CC(=O)Nc1ccc(Cl)c(Cl)c1)C1CCCCC1`, the inhibition was 11.5%. Regarding `O=C(CCCCCN1C(=O)c2cccc3cccc(c23)C1=O)NCc1ccco1`, the inhibition is 2.52%.

Regarding `CCOc1ccc(C(C)C)cc1S(=O)(=O)n1nc(C)cc1C`, the inhibition is 13.1%. For the compound `O=C(Cc1nc2ccccc2[nH]c1=O)c1ccc(Cl)cc1`, the inhibition is -186%.

Turning to `CN(C)CCCN(C(=O)c1ccc(S(=O)(=O)N2CCCCCC2)cc1)c1nc2ccc(Br)cc2s1`, the inhibition is 70.8% (active). Then `c1ccc(C2CCC(N3CCC(N4CCCCC4)CC3)CC2)cc1` (stereo unspecified), with 91.3% (active); and `COc1ccc(/C=C/c2noc(-c3ccccc3OC(C)=O)n2)cc1`, with -61.9%.

Turning to `C=CCNC(=S)NNc1ncnc2sc3c(c12)CC(C)(C)OC3`, the inhibition is 10.5%. For `CCOC(=O)N1CCN(C(=O)c2ccc(S(=O)(=O)c3ccc(C)cc3)c(NC(C)=O)c2)CC1` the value was 50.8% (active).

Take `COc1cccc2sc(NNC(=O)c3nc4ccccc4s3)nc12`: the inhibition was 59.4% (active). Then `CCCCn1nc(C(=O)Nc2cccc(C(=O)NC3CC3)c2)c2ccccc2c1=O`, with -19.3%.
